Compound activity (PubChem)
TRPML1 blocker – blocks the human TRPML1 channel. Q9GZU1. TRPML1-inducible cells, Ca2+ dye fluorescence, FDSS; active compounds read low; inhibition of EC80 agonist-evoked calcium signal. activity change, negative = inhibition, % (concentration not given with the values). 390,000 tested, 0.02% active. AID 624415; in the data active means activity change below about -50%;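 further: stimulus is agonist 54-4 at its EC80 concentration; on the % scale 0 is the no-effect control and ±100 the full control effect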
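Calcium fluorescence in TRPML1-DL cells induced overnight with Tet: a 110 s read after compound pin addition, then a 110 s antagonist read after challenge with 54-4 at 4 uM final (EC80).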
TRHR ag – agonists of human TRH receptor. P34981. TRHR cells, calcium flux fluo-8, FDSS agonist mode. activation, % at 2 µM. 360,000 tested, 0.18% active. AID 493084; in the data active means activation above about 30%; further: 0% is about no effect
Target sequence (P34981 whole entry, looked up): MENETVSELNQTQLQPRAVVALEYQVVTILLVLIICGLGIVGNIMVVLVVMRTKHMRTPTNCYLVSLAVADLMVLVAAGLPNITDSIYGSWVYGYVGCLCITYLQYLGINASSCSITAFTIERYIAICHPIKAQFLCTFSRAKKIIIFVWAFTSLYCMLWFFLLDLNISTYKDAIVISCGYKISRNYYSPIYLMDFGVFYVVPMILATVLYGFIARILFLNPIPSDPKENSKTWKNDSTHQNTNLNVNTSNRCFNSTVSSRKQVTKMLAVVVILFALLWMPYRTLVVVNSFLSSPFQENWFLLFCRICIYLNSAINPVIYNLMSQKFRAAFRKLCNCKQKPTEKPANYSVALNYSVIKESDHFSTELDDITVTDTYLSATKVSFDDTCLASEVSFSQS
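TRHR-expressing cells, plated overnight in medium with 10% serum, were loaded with fluo-8 calcium dye at room temperature. After a 10 s baseline, library compound was pin-added and calcium release was recorded kinetically (ex 480/em 530) as agonist response.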
TRPML1 agonist – activates the human TRPML1 channel. AID 624414. TRPML1-expressing cells, Ca2+ dye fluorescence, FDSS. activation, % (test concentration not listed). 410,000 tested, 0.12% active. Q9GZU1; in the data active means activation above about 50%; further: 0% is about no effect
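Calcium fluorescence on an FDSS kinetic reader gave the read-out. Tet-induced TRPML1-DL cells were plated overnight, dye-loaded (Ca8 with quencher, 45-90 min, room temperature, dark), then read 110 s after compound addition, and again 110 s after 4uM final 54-4 (EC80).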
GRP78 ERSR act – induces the endoplasmic reticulum stress response in human glioma cells; Potency, µM, for the others: at the top dose activation, usual class: activators; U87-MG GRP78 promoter luciferase reporter, 16 h; 420,000 tested, 0.02% active; active means well fitted activation curve with a large enough effect; further: potency means the concentration at half of the fitted maximal effect; series mostly up to about 76 µM; % of control where 0% means no effect; nearly all actives have a fitted effect of over 35% in size
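Stably transfected U87-MG glioma cells carrying a GRP78-based luciferase sensor; 16 h compound incubation. Luminescence end-point read 10 min after Bright-Glo addition at room temperature.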
TRHR enhancer – allosterically enhances the human TRH receptor; enhancement, % at 2 µM; P34981; TRHR cells, fluo-8 calcium fluorescence, EC20 TRH enhancement; 360,000 tested, 0.66% active; in the data active means enhancement above about 30%; further: 0% is about no effect
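TRHR-expressing cells loaded with fluo-8 calcium dye were read kinetically (ex 480/em 530) during compound addition, then stimulated with an EC20 of TRH (10 nM final). Enhancement of the Gq-mediated intracellular calcium response was scored.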
Active calls of the source: *; ? = inconclusive; . = no result given; ! = a repeat was not active. Compounds with a hit are over-represented: about 0.8% of the library has one in this group of screens.

SMILES	TRPML1 blocker	TRHR ag	TRPML1 agonist	GRP78 ERSR act	TRHR enhancer
CCCn1c(=O)c(C(=O)NNC(=O)Cc2ccccc2)c(O)c2ccccc21	1	0	1	-2%	33*
CCOC(=O)CSc1nc2c(sc(=S)n2-c2ccc(CC)cc2)c(=O)[nH]1	13	0	2	40µM*	1
CCC1(c2ccc(F)cc2)NC(=O)N(CC(=O)N(CCC#N)c2ccccc2)C1=O (configuration not stated)	-14	0	1	-6%	31*
CCOc1ccc(Nc2nc(Nc3ccc(OCC)cc3)nc(N3CCOCC3)n2)cc1	0	-1	-1	-2%	35*
O=C(CNC(=O)c1ccccc1)OC1CCCCC1	6	-1	-1	-6%	33*
CC(=O)n1nc(-c2ccccc2)nc1NCc1ccc(N(C)C)cc1	0	0	4	3%	39*
COc1cc(OC)c2c(c1)C(=O)OC2c1cc(OC)c(OC)cc1C (configuration not stated)	.	.	-1	-2%	.
CCCN1C(=O)/C(=C/c2c(N3CCNC(=O)C3CC(=O)OC)nc3c(C)cccn3c2=O)SC1=S (configuration not stated)	.	76*	.	.	17
O=C(NCCO)c1cn(C2CCCN(Cc3cccc(C(F)(F)F)c3)C2)nn1 (configuration not stated)	.	.	.	-5%	.
CCn1c(/C(C#N)=C/c2ccccc2Cl)nc2ccccc21	2	1	-1	?	50*
C[C@H](O)[C@@H]1CN2CCc3c([nH]c4ccccc34)[C@@H]2C[C@@H]1N(C)Cc1cc(Cl)cc(Cl)c1	-4	.	69*	0%	.
CC(C)(C)OC(=O)Cc1nnc(-c2nc3ccccc3[nH]2)o1	.	2	.	.	-1
COc1cc(C(=O)NCCc2cn3ccccc3n2)cc(OC)c1OC	38	0	0	-5%	30*
CCOc1cccc(CN(CC)CC2CCCN(CCc3cccc(OC)c3)C2)c1O (configuration not stated)	-3	0	-1	-4%	34*
O=[S+]([O-])(c1c(F)cccc1F)N1CCN([S+](=O)([O-])c2c(F)c(F)c(F)c(F)c2F)CC1	.	-1	.	.	3
CCNC(=S)N1CCN(S(=O)(=O)/C=C/c2ccccc2)CC1	-8	-1	2	-4%	40*
O=C(NCC1CCC2(CCN(Cc3cccc(-c4ccco4)c3)CC2)O1)c1ccccc1 (configuration not stated)	.	.	.	0%	.
CC(=O)c1ccc(F)c(-c2cc(C)cc3c2OC(CNC(=O)C(C)n2nc(C)cc2C)C3)c1 (configuration not stated)	.	.	.	-1%	.
COc1ccc2ccccc2c1CN1CCC2(CCC(CNC(=O)c3ccccc3)O2)CC1 (configuration not stated)	.	.	.	1%	.
O=C(c1cnn(-c2nccc(-c3ccccc3F)n2)c1C1CC1)N1CCN(CCO)CC1	.	.	.	-3%	.
O=C(Nc1cccc(Cl)c1)Nc1cccc(Cl)c1	16	2	2	2%	-2
O=[N+]([O-])c1ccc(C2=NN(c3ccccc3)C(c3ccco3)C2)cc1 (configuration not stated)	4	59*	55*	0%	2
Cc1cc2c(s1)c1cnn(Cc3c(F)ccc(F)c3F)c(=O)c1n2C	.	1	.	.	-2
N#CCC(=O)Nc1ccc(C(=O)OCC(=O)Nc2cc(-c3ccccc3)nn2-c2ccccc2)cc1	11	.	0	-1%	.
Cc1cccc(S(=O)(=O)N2CCN(S(=O)(=O)c3ccc4c(c3)OCCO4)CC2)c1	.	1	.	.	2
SMILES	TRPML1 blocker	TRHR ag	TRPML1 agonist	GRP78 ERSR act	TRHR enhancer
Cc1ccc2oc(C(=O)NCCCN3CCOCC3)c(C)c2c1	-6	0	0	-4%	-1
C=C[C@@H]1c2ccccc2N(S(=O)(=O)c2ccc(C)cc2)[C@H](c2ccccc2)C1(C#N)C#N	-21	0	63*!	-4%	-7
COc1cc(OC)c(OC)cc1CN1CCCC(c2nc(C)ncc2-c2ccc(F)cc2)C1 (configuration not stated)	.	.	.	-2%	.
Oc1ccc(Cl)cc1CN1CCOc2c(O)cc(-c3nc4ccccc4s3)cc2C1	.	.	.	-9%	.
O=C(NCCO)c1cccc(Nc2nc(-c3ccccc3)c3cc(Cl)ccc3n2)c1	8	0	1	-2%	31*
COc1ccc(OC)c(S(=O)(=O)N2CCN(S(=O)(=O)c3ccc4c(c3)OCCO4)CC2)c1	.	1	.	.	-6
Cc1cccc(C)c1N1CCN(C(c2cc3ccccc3o2)c2nnnn2C(C)(C)C)CC1 (configuration not stated)	.	.	54*	.	.
O=[N+]([O-])c1cccc(P(=O)(O)c2cccc([N+](=O)[O-])c2)c1	9	1	1	-1%	31*
CCOC(=O)Cc1csc(NC(=O)c2sc3nc4c(C)cc(C)cc4cc3c2N)n1	17	38*	14	2%	21
Cc1cnc(SCCN2CCOCC2)nc1C1CCCN(C(=O)c2cccc3c(C)c(C)[nH]c23)C1 (configuration not stated)	.	.	.	-5%	.
Oc1ccc(NCc2ccccc2OCc2ccccc2)cc1	25	-1	2	?	4
N#C/C(=C/c1ccccc1)C(=O)NCc1ccccc1	-4	0	1	?	-6
O=C(c1ccc(Cn2cnnn2)cc1)N1CCOc2ccc(C(O)C3CCCCC3)cc2C1 (configuration not stated)	.	.	.	-1%	.
COc1ccc(C(=O)C2CCN(C(=O)c3ccc(C)cc3)CC2)cc1	-2	-1	1	-4%	-5
COc1ccccc1OC(=O)CCN1c2ccccc2Sc2ccccc21	-23	0	2	-1%	1
COc1ccc(CCNc2ncnc3c2c(-c2ccccc2)cn3-c2cccc(Cl)c2)cc1OC	-3	1	74*	-3%	-4
COc1cc(OC)c2c(c1)C(=O)OC2OC (configuration not stated)	-28	0	0	-4%	36*
COc1ccccc1N1CCN(c2nc(CNC(=O)c3ccc(C)c(C)c3)nc3ccccc23)CC1	.	.	.	-6%	.
O=C1c2cccc([N+](=O)[O-])c2C(=O)N1c1c[nH]c(=O)[nH]c1=O	-8	0	-1	-1%	30*
CCCCCC(=O)Nc1c2c(nc3ccccc13)CCC2	-18	0	-1	0%	32*
CC(O)(COc1ccccc1)c1ccc2c(c1)CN(Cc1ccccn1)CCO2 (configuration not stated)	.	.	.	-2%	.
FC(F)(F)c1cccc(Nc2cc(-c3ccccc3)nc3ncnn23)c1	2	0	-1	0%	-2
CSc1ccc(C(=O)C2CCCN(Cc3cccn3-c3cccnc3)C2)cc1 (configuration not stated)	-6	1	1	-3%	-9
